Experimental data published in PMC5540273 (PLoS ONE, 2017).

Columns and labels:
Settings in all cases: concentration: 1 μM, replicates: in singlicate; n = 1
HIPK4 = tested on: HIPK4
HPK1 = tested on: HPK1
HUNK = tested on: HUNK
ICK = tested on: ICK
IGF1R = tested on: IGF1R
IKK-alpha = tested on: T1, IKK-alpha
T1 construct: gene CHUK

IKK-beta = tested on: T2, IKK-beta
T2 construct: gene IKBKB

IKK-epsilon = tested on: T3, IKK-epsilon
T3 construct: gene IKBKE

INSRR = tested on: INSRR
INSR = tested on: INSR
IRAK1 = tested on: IRAK1
IRAK3 = tested on: IRAK3
IRAK4 = tested on: IRAK4
ITK = tested on: ITK
[1] = tested on: JAK1(JH1domain-catalytic)
[2] = tested on: JAK1(JH2domain-pseudokinase)
[3] = tested on: JAK2(JH1domain-catalytic)
[4] = tested on: JAK3(JH1domain-catalytic)
JNK1 = tested on: T4, JNK1
T4 construct: gene MAPK8

JNK2 = tested on: T5, JNK2
T5 construct: gene MAPK9
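Further: KINOMEscan kinase panel screen.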

| SMILES | %Inh (HIPK4) [%] | %Inh (HPK1) [%] | %Inh (HUNK) [%] | %Inh (ICK) [%] | %Inh (IGF1R) [%] | %Inh (IKK-alpha) [%] | %Inh (IKK-beta) [%] | %Inh (IKK-epsilon) [%] | %Inh (INSRR) [%] | %Inh (INSR) [%] | %Inh (IRAK1) [%] | %Inh (IRAK3) [%] | %Inh (IRAK4) [%] | %Inh (ITK) [%] | %Inh [1] [%] | %Inh [2] [%] | %Inh [3] [%] | %Inh [4] [%] | %Inh (JNK1) [%] | %Inh (JNK2) [%] |
| --- | --- | --- | --- | --- | --- | --- | --- | --- | --- | --- | --- | --- | --- | --- | --- | --- | --- | --- | --- | --- |
| O=c1cc(N2CCOCC2)nc2n(Cc3ccccc3F)ccn12 [GSK2297428] | 0 | 34 | 0 | 0 | 7 | 0 | 0 | 0 | 0 | 0 | 0 | 0 | 0 | 15 | 10 | 0 | 0 | 0 | 1 | 11 |
| COc1cccc(C2=C(Nc3cc(Cl)c(O)c(Cl)c3)C(=O)NC2=O)c1 [SB-390767] | 0 | 43 | 0 | 27 | 5 | 37 | 56 | 0 | 0 | 0 | 43 | 0 | 47 | 18 | 12 | 0 | 40 | 93.7 | 27 | 20 |
| Cc1ccc(NC(=O)c2ccc(Cl)cc2)cc1-c1ccc(C(=O)Nc2ccncc2)cc1 [GSK1398467] | 0 | 36 | 8 | 0 | 11 | 12 | 6 | 15 | 0 | 0 | 30 | 3 | 14 | 8 | 0 | 0 | 0 | 0 | 19 | 15 |
| CC(=O)c1c(C)c2cnc(Nc3ccn(C)n3)nc2n(C2CCCC2)c1=O | 0 | 0 | 0 | 0 | 1 | 0 | 0 | 0 | 0 | 0 | 11 | 0 | 11 | 0 | 0 | 0 | 0 | 9 | 8 | 18 |
| Cl.Cl.Cl.N#Cc1ccc(CCNc2nccc(-c3cccc(CN4CCNCC4)c3)n2)cc1 [GSK2137462] | 26 | 48 | 0 | 5 | 11 | 0 | 0 | 20 | 0 | 87 | 0 | 0 | 0 | 7 | 3 | 6 | 0 | 0 | 32 | 0 |
| CC(=O)c1cccc(NC(=O)NC2CCN(c3ccnc(Nc4ccc(F)cc4)n3)C2)c1 (stereo not drawn) [GSK1379710] | 0 | 50 | 0 | 5 | 0 | 4 | 1 | 33 | 0 | 12 | 27 | 11 | 7 | 8 | 21 | 9 | 25 | 0 | 16 | 13 |
| COc1ccc(Nc2nccc(N3CCC(NC(=O)C(C)c4ccc(Cl)cc4)C3)n2)cc1 (stereo not drawn) [GSK1379735] | 9 | 51 | 0 | 18 | 0 | 0 | 0 | 0 | 28 | 11 | 1 | 10 | 3 | 14 | 10 | 0 | 24 | 0 | 12 | 0 |
| CNc1nc(-c2ccc3c(N)n[nH]c3c2)cc(N2C[C@@H](C(=O)Nc3ccccc3)CC[C@H]2C)n1 [GSK2298859] | 0 | 18 | 0 | 0 | 11 | 0 | 0 | 24 | 0 | 0 | 0 | 0 | 8 | 12 | 0 | 0 | 0 | 0 | 2 | 15 |
| COc1ccc(Nc2nccc(NCCNC(=O)Nc3cc(C)ccc3C)n2)cc1 [GSK1379899] | 0 | 40 | 0 | 18 | 7 | 8 | 9 | 1 | 0 | 0 | 0 | 8 | 3 | 10 | 0 | 0 | 16 | 0 | 20 | 0 |
| COc1cccc(NC(=O)Nc2ccc(C)c(-c3ccc(C(=O)Nc4ccncc4)cc3)c2)c1 [GSK1398474] | 27 | 78 | 2 | 17 | 12 | 0 | 84 | 22 | 0 | 0 | 0 | 7 | 1 | 11 | 20 | 0 | 0 | 0 | 8 | 39 |
| COc1nccc(-c2c(-c3ccc(F)cc3)ncn2CCCN2CCOCC2)n1 [SB-282852] | 0 | 21 | 0 | 16 | 0 | 26 | 21 | 8 | 0 | 0 | 3 | 0 | 0 | 53 | 36 | 0 | 4 | 12 | 41 | 61 |
| CNc1nc(-c2ccc3c(N)n[nH]c3c2)cc(N2C[C@@H](C(=O)NC3CCCCC3)OC[C@H]2C)n1 [GSK2375584] | 0 | 14 | 21 | 12 | 8 | 0 | 0 | 30 | 0 | 6 | 21 | 0 | 0 | 10 | 11 | 0 | 0 | 0 | 3 | 0 |
| O=C1NC(=O)C(c2ccc(Cl)cc2)=C1Nc1cccc(Cl)c1 [SB-317651] | 0 | 12 | 0 | 28 | 0 | 0 | 0 | 0 | 0 | 11 | 0 | 0 | 0 | 5 | 26 | 0 | 11 | 0 | 61 | 56 |
| Cn1cncc1C(=O)NC1CCN(c2ccnc(Nc3ccc(F)cc3)n2)C1 (stereo not drawn) [GSK1379717] | 0 | 68 | 0 | 31 | 0 | 25 | 17 | 33 | 0 | 10 | 41 | 0 | 26 | 1 | 17 | 0 | 100 | 0 | 29 | 3 |
| Fc1ccc(-c2nn3cccc(F)c3c2-c2ccncc2)cc1 [GW475620] | 22 | 0 | 0 | 0 | 47 | 0 | 0 | 14 | 0 | 13 | 9 | 2 | 0 | 0 | 10 | 30 | 17 | 0 | 61 | 93.5 |
